# Results taken from PubChem BioAssay AID1845 (The Scripps Research Institute Molecular Screening Center, 2009).
# About 490 (0.17%) of roughly 290,000 compounds were called active. This is one part of a sample in which actives are shown more often than they occur. No stated cut-off is given here; in the data, active means inhibition above about 37%; inactive means the rest.
# Experiment: DNA intercalator displacement agents – biochemical, FID fluorescence, artefact control for HCV NS3 helicase inhibitor project, primary screen (AID 1845);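 further: 0% = vehicle and 100% = reference compound; higher means more ethidium bromide displaced from hairpin DNA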
# Conditions: DNA fluorescent intercalator displacement, at 7.9 µM, hits give high values
row,Structure (SMILES),inhibition
1,COc1ccc(CCNC(=O)CN2C(=O)CCSc3ccccc32)c(OC)c1,-32% (inactive)
2,Cn1c(=N)n(CC(O)c2ccccc2)c2ccccc21 (centres undefined),2.17% (inactive)
3,O=C(c1c(F)cccc1F)N1CCN(c2ncc(Br)cn2)CC1,-20.1% (inactive)
4,CCN(CC)c1ccc(NC(=O)CN2CCN(c3ccccn3)CC2)cc1,-17.6% (inactive)
5,CN1C(=O)/C(=C/c2ccc(C(=O)NC3CCCC3)cc2)Oc2ccccc21,1.1% (inactive)
6,O=C(N/N=C/c1cccc(Br)c1)c1ccc(N2CCCC2=O)cc1,-27.4% (inactive)
7,O=C1c2ccccc2C(=O)c2c1cccc2N1CCN(CCO)CC1,53.2% (active)
8,COc1ccc(N2CCN(CCNC(=O)Nc3cc(Cl)ccc3Cl)CC2)cc1,21% (inactive)
9,CC[n+]1cc(C)ccc1/C=C/c1ccc(N(C)C)cc1,-33.2% (inactive)
10,O=C(Nc1ccc([N+](=O)[O-])cc1)OCCc1ccccn1,5.74% (inactive)
11,COc1ccccc1/C=N/Nc1nc(C)c(C(C)=O)s1,-19.2% (inactive)
12,O=C(Cn1c(NCCO)nc2ccccc21)c1ccc(Cl)cc1Cl,8.95% (inactive)
13,O=S1(=O)N=C(N(CCO)/N=C/c2ccccc2F)c2ccccc21,-16.3% (inactive)
14,CC(C)c1nc2cc(C(=O)NC(C)c3cnn(C)c3)ccc2o1 (centres undefined),-13.1% (inactive)
15,Cc1cc(=O)oc2c3c(cc(OCC(=O)NCCC(=O)N[C@@H](C)C(=O)O)c12)OC(C)(C)CC3,-35.5% (inactive)
16,CC(=O)NC(CC(=O)Nc1nc(-c2ccccc2)c(C(C)=O)s1)c1ccccc1 (centres undefined),-16.9% (inactive)
17,CCOC(OCC)c1ccc(/C=C\c2nccc(N)n2)cc1,-11.1% (inactive)
18,CC(C)C[C@H](NC(=O)C1CCC(CNC(=O)[C@@H]2CCCN2C(=O)OC(C)(C)C)CC1)C(=O)O (some centres undefined),-30.2% (inactive)
19,CCCNC(=O)N1CCC(c2ccc3c(c2)OCO3)CC1,-7.97% (inactive)
20,COc1ccc(NC(=O)CCS(=O)(=O)c2cc3c(cc2Cl)NC(=O)CO3)cc1OC,-5.06% (inactive)

row,Structure (SMILES),inhibition
1,O=C(CCN1CCc2ccccc2C(O)(c2ccccc2)C1)c1ccc2c(c1)OCCO2 (centres undefined),13.1% (inactive)
2,Cc1cnc(C)c(N2CCN(C(=O)C3CCC(=O)N(CCc4cccc(F)c4)C3)CC2)n1 (centres undefined),-38.6% (inactive)
3,CN(C)C(=O)CCC(=O)N1CCCCC1C(=O)Nc1ccc(Oc2ccccc2F)cc1 (centres undefined),-34% (inactive)
4,O=C1C(=O)N(CCN2CCOCC2)C(c2cccc(Cl)c2)/C1=C(/O)c1ccc2c(c1)OCO2 (centres undefined),-31.7% (inactive)
5,CCOC(=O)C1(Cc2ccccc2C)CCCN(C(=O)c2ccc(COC)o2)C1 (centres undefined),-43.4% (inactive)
6,O=C(NCCN1CCOCC1)c1cc(-c2cccs2)nc2ccccc12,3.9% (inactive)
7,COC(=O)c1ccc(/C=N/NC(=O)C(=O)N2CCCCCC2)cc1,-24.6% (inactive)
8,CCOc1ccc(NC(=O)C(C)N2C(=O)c3ccccc3C2=O)cc1 (centres undefined),-4.96% (inactive)
9,Clc1cc(NC2CCCCC2)ncn1,-15.2% (inactive)
10,COc1ccc(NC(=O)CSc2nc3ccccc3c(=O)n2C)cc1,-13.4% (inactive)
11,CCN(CC)CCNC(=O)Cn1cnc2sc(C)c(S(=O)(=O)N3CCOCC3)c2c1=O,11.1% (inactive)
12,CCC1OC(c2ccc([N+](=O)[O-])cc2)=Nc2ccccc21 (centres undefined),0.06% (inactive)
13,Cc1cccc(-c2nc(CS(=O)CC(=O)NC(C)CCc3ccccc3)c(C)o2)c1 (centres undefined),-57.2% (inactive)
14,O=C(c1ccc(Cn2cc([N+](=O)[O-])cn2)o1)N1CCCC1,-4.09% (inactive)
15,CCCc1cc(=O)oc2c(C)c(OCC(=O)Nc3ccccn3)ccc12,-23.4% (inactive)
16,CCN(CC)CCNC(=O)c1sc2ncn(CC(=O)Nc3ccc(C)c(Cl)c3)c(=O)c2c1C,37% (active)
17,OCCNc1nc(Nc2ccc(Cl)c(Cl)c2)nc2ccccc12,40.6% (active)
18,Cc1ccc(C(C(=O)NCC2CCCO2)N(C(=O)c2snc(C(N)=O)c2N)c2ccc(C(C)C)cc2)o1 (centres undefined),-41% (inactive)
19,O=C(CNC(=O)OCc1ccccc1)NC1CCCCNC1=O (centres undefined),0.17% (inactive)
20,CCn1c(=O)c(C(=O)NCc2ccc3c(c2)OCO3)c(O)c2ccccc21,-4.83% (inactive)

row,Structure (SMILES),inhibition
1,Cn1ccc(=Nc2ccc(NC(=O)c3ccc(N=c4ccn(C)c5ccc([N+](=O)[O-])cc45)cc3)cc2)cc1,99% (active)
2,C/C(=N/OC(=O)c1ccc(Br)cc1)c1ccc(C)cc1,-5.35% (inactive)
3,O=C(NCCN1CCOCC1)c1ccc2c(c1)ncn2C1CCCC1,-5.28% (inactive)
4,CCCCCC1CC(COc2ccccc2)OC1=O (centres undefined),-26.6% (inactive)
5,CCN(CC)S(=O)(=O)c1ccc(N2CCOCC2)c(NC(=O)C2CSC3(C)CCC(=O)N23)c1 (centres undefined),-32.7% (inactive)
6,Nc1nc(Nc2ccccc2)nc(NCCO)c1[N+](=O)[O-],-6.38% (inactive)
7,Cc1cccc(OCC(O)Cn2c(=N)n(CCN3CCOCC3)c3ccccc32)c1 (centres undefined),18.2% (inactive)
8,COc1ccccc1N1CCN(c2ncnc3sc(C)c(-c4ccccc4)c23)CC1,-38.6% (inactive)
9,O=C(O)c1ccc2c(=O)n3c(nc2c1)/C(=C/c1ccc(Cl)c([N+](=O)[O-])c1)CC3,-14.2% (inactive)
10,O=C(Cn1ccc2cc(S(=O)(=O)N3CCCC3)ccc21)NCc1ccccc1,-16.4% (inactive)
11,COc1cccc(NC(=O)Cn2cnc3sc(C)c(S(=O)(=O)N4CCN(C)CC4)c3c2=O)c1,26.6% (inactive)
12,COc1cccc(N(CC(=O)NC2CCCC2)C(=O)CCCC(=O)Nc2ccccn2)c1,-30.3% (inactive)
13,CCC(C)(C)NC(=O)C(c1cccc(OC)c1OC)N(CC(C)C)C(=O)CCC(=O)Nc1cc(C)on1 (centres undefined),-44.5% (inactive)
14,Cc1cc(C)c2nc3nc(C)cc(C)c3c(N)c2c1,62.7% (active)
15,O=C(Cc1ccc(Cl)cc1)NC1CCS(=O)(=O)C1 (centres undefined),-2.95% (inactive)
16,COc1ccc(/C=C2\SC(=O)N(CCC(=O)NC3CCS(=O)(=O)C3)C2=O)cc1 (centres undefined),-25.1% (inactive)
17,COc1ccc(OC)c(C(C)NC(=S)Nc2ccc(S(=O)(=O)Nc3ncccn3)cc2)c1 (centres undefined),-59.4% (inactive)
18,O=C(Nc1ccccc1F)c1ccc(Cn2cc(Br)cn2)cc1,-14.8% (inactive)
19,COCCNC(=O)c1ccc(S(=O)(=O)c2ccc(Cl)cc2)c(NC(C)=O)c1,0.74% (inactive)
